Measurements published in PubChem BioAssay.
Active and inactive are the calls of the source.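 How the source made its calls: active means luciferase signal above three times the same-plate solvent-only control wells; inactive means the rest.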

These compounds were tested against Mitogen-activated protein kinase 7 (Homo sapiens) (UniProt Q13164) (assay: Gal4-ERK5 driven luciferase induction – cell-based, HTS, primary screen (AID 1508626;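 further: luciferase driven by Gal4-ERK5 fusion binding five Gal4 sites before minimal TATA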)). Details: HeLa Gal4-ERK5 transactivation, 18 h, at 5 µM, stronger effect = higher value.
Mitogen-activated protein kinase 7 (Homo sapiens), sequence (Q13164 whole entry, looked up, the tested form may be a part): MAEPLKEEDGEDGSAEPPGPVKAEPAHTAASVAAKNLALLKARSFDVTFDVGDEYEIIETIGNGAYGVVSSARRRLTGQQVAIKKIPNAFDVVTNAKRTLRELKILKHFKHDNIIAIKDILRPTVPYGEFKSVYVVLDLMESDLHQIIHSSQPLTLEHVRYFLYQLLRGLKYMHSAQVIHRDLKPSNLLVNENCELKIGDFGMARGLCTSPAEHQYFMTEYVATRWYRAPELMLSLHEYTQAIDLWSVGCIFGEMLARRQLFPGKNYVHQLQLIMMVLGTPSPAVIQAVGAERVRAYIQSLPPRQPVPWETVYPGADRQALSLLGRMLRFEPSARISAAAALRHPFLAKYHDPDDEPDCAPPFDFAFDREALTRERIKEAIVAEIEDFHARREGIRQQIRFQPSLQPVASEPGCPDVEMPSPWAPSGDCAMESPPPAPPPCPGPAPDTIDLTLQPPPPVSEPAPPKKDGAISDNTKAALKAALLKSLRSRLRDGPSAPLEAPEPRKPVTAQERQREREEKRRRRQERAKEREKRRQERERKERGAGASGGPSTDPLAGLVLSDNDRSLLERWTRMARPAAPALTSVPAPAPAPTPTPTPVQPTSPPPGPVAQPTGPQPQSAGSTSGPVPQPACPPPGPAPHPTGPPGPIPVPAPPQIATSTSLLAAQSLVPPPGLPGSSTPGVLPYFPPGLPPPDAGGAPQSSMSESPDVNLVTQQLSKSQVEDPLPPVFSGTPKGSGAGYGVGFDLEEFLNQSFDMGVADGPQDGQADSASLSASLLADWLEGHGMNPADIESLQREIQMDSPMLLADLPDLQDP

Row | SMILES | luciferase signal
1 | COc1cc([C@@H]2c3cc4c(cc3[C@@H](O[C@@H]3O[C@@H]5CO[C@@H](c6cccs6)O[C@H]5[C@H](O)[C@H]3O)[C@H]3COC(=O)[C@H]23)OCO4)cc(OC)c1O | 72 AU (inactive)
2 | C[C@H]1O[C@@H](O[C@H]2[C@@H](O)C[C@H](O[C@H]3[C@@H](O)C[C@H](O[C@H]4CC[C@@]5(C)[C@H](CC[C@@H]6[C@@H]5C[C@@H](O)[C@]5(C)[C@@H](C7=CC(=O)OC7)CC[C@]65O)C4)O[C@@H]3C)O[C@@H]2C)C[C@H](O)[C@@H]1O | 24 AU (inactive)
3 | CCC[C@@H]1C[C@@H](C(=O)N[C@@H]([C@H]2O[C@H](SC)[C@H](O)[C@@H](O)[C@H]2O)[C@H](C)Cl)N(C)C1 | 136 AU (inactive)
4 | C[C@H]1C[C@H]2[C@@H]3CCC4=CC(=O)C=C[C@]4(C)[C@@]3(F)[C@@H](O)C[C@]2(C)[C@@]1(O)C(=O)CO | 80 AU (inactive)
5 | CC(C)(O)CC[C@@H](O)[C@](C)(O)[C@H]1CC[C@@]2(O)C3=CC(=O)[C@@H]4C[C@@H](O)[C@@H](O)C[C@]4(C)[C@H]3CC[C@]12C | 60 AU (inactive)
6 | C=C(C)[C@@H]1CC[C@]2(C(=O)O)CC[C@]3(C)[C@H](CC[C@@H]4[C@@]5(C)CC[C@H](O)C(C)(C)[C@@H]5CC[C@]43C)[C@@H]12 | 64 AU (inactive)
7 | CC(C)C[C@H]1C(=O)N2CCC[C@H]2[C@]2(O)O[C@](NC(=O)[C@@H]3C=C4c5cccc6[nH]c(Br)c(c56)C[C@H]4N(C)C3)(C(C)C)C(=O)N12 | 200 AU (inactive)
8 | O=C(/C=C/c1ccc(O)c(O)c1)O[C@H](Cc1ccc(O)c(O)c1)C(=O)O | 44 AU (inactive)
9 | COc1cc([C@@H]2c3cc4c(cc3[C@H](O)[C@H]3COC(=O)[C@@H]23)OCO4)cc(OC)c1OC | 76 AU (inactive)
10 | COc1ccc(CCC(=O)c2c(O)cc(O[C@@H]3O[C@H](CO)[C@@H](O)[C@H](O)[C@H]3O[C@@H]3O[C@@H](C)[C@H](O)[C@@H](O)[C@H]3O)cc2O)cc1O | 36 AU (inactive)
11 | Nc1ccn([C@@H]2O[C@H](CO)[C@@H](O)[C@H]2O)c(=O)n1 | 60 AU (inactive)
12 | C[C@@]12C[C@@]3(O)O[C@@H](O1)[C@]1(COC(=O)c4ccccc4)[C@H]3C[C@@]12O[C@@H]1O[C@H](CO)[C@@H](O)[C@H](O)[C@H]1O | 60 AU (inactive)
13 | CC(=O)[C@H]1CC[C@H]2[C@@H]3CCC4=CC(=O)CC[C@]4(C)[C@H]3CC[C@]12C | 28 AU (inactive)
14 | CCC[C@@H]1C[C@@H](C(=O)N[C@@H]([C@H]2O[C@H](SC)[C@H](O)[C@@H](O)[C@H]2O)[C@@H](C)O)N(C)C1 | 64 AU (inactive)
15 | COc1ccc([C@@H]2CC(=O)c3c(O)cc(O[C@@H]4O[C@H](CO[C@@H]5O[C@@H](C)[C@H](O)[C@@H](O)[C@H]5O)[C@@H](O)[C@H](O)[C@H]4O)cc3O2)cc1O | 88 AU (inactive)
16 | COc1ccc(-c2cc(=O)c3c(O)cc(O[C@@H]4O[C@H](CO[C@@H]5O[C@@H](C)[C@H](O)[C@@H](O)[C@H]5O)[C@@H](O)[C@H](O)[C@H]4O)cc3o2)cc1O | 80 AU (inactive)
17 | O=C1c2c(O)cccc2[C@H]([C@@H]2O[C@H](CO)[C@@H](O)[C@H](O)[C@H]2O)c2cc(CO)cc(O)c21 | 44 AU (inactive)
18 | N=c1ccn2c(n1)O[C@H]1[C@H](O)[C@@H](CO)O[C@H]12 | 44 AU (inactive)
19 | COc1cc(NS(C)(=O)=O)ccc1Nc1c2ccccc2nc2ccccc12 | 52 AU (inactive)
20 | O=C(O)c1cc(=O)c2ccccc2[nH]1 | 40 AU (inactive)
21 | O=C(O)c1c2ccccc2cc2ccccc12 | 56 AU (inactive)
22 | C[C@H](CCC(=O)O)[C@H]1CC[C@H]2[C@@H]3[C@H](O)C[C@@H]4C[C@H](O)CC[C@]4(C)[C@H]3CC[C@]12C | 112 AU (inactive)
